Screening data as filed in PubChem.
Neddylation inh: inhibitors of cullin neddylation, primary screen, biochemical, TR-FRET, uHTS, NAE and Ubc12 | NEDD8-conjugating enzyme Ubc12 (Homo sapiens) + NEDD8-activating enzyme E1 regulatory … | calls only at 25 µM | hit rate 0.58% among 360,000; in the data active = inhibition above about 36%
Target sequence (P61081 whole entry, looked up): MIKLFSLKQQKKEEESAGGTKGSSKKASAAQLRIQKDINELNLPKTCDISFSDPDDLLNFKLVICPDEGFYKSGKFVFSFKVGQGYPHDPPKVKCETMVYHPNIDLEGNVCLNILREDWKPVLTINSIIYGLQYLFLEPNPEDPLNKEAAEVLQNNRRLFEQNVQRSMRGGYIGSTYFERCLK
Target sequence (Q13564 whole entry, looked up): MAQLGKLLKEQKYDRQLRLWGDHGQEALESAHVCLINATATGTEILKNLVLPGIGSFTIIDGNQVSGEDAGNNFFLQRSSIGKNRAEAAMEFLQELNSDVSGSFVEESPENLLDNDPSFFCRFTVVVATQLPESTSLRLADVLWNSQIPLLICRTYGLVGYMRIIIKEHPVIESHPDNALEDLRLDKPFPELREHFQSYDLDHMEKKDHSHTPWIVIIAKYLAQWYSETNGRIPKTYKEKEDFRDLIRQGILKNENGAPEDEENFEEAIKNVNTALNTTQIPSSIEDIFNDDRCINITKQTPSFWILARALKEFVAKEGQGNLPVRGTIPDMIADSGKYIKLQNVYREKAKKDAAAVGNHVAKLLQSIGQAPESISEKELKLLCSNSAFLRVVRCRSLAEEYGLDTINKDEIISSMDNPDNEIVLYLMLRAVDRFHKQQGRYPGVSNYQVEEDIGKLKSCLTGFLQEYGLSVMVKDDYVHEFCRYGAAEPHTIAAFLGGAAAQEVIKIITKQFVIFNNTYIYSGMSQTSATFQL
UHRF1 binding: UHRF1 methylated DNA binding inhibitors, primary screen, counter-screen for MBD2 inhibitor project, biochemical, TR-FRET, human UHRF1, single concentration | E3 ubiquitin-protein ligase UHRF1 (Homo sapiens), Q96T88 | UHRF1 binding to methylated oligo | inhibition, % at 4.4 µM | hit rate 0.75% among 370,000 | AID 687016, 2013;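 also: UHRF1 SRA domain binding a hemimethylated CpG hairpin DNA probe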
KLK7 zymogen act: proKLK7 zymogen activators, primary screen, biochemical, fluorescence intensity | purified proKLK7, EDANS-DABCYL substrate fluorescence; 100% is mature enzyme control, 0% vehicle | hit rate 0.9% among 370,000 | activation, % at 7 µM | Kallikrein-7 (Homo sapiens), P49862;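 active = activation above the mean of all tested compounds plus 3 SD, computed per campaign excluding outliers beyond control limits, cut at about 13% in these data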
LEDGF integ inh: blockers of LEDGF/p75-dependent integrase strand transfer – biochemical, TR-FRET, high throughput, primary screen; TR-FRET IN-LEDGF/p75 DNA integration, Eu/Cy5; AID 743269, 2014; inhibition, % at 3.7 µM; hit rate 0.64% among 370,000;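 active = inhibition above the screen-wide mean plus 3 SD, cut at about 13% in these data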;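 also: signal is the Cy5 over europium emission ratio at 671 and 618 nm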
MBD2 inh: inhibitors of MBD2 binding to methylated DNA, primary screen, biochemical, TR-FRET, DNA-binding domain, human; hit rate 0.31% among 370,000; MBD2 binding to methylated oligonucleotide; Methyl-CpG-binding domain protein 2 (Homo sapiens), Q9UBB5; inhibition, % at 4.4 µM; in the data active = inhibition above about 13%
Rin1-Abl PPI inh: inhibitors of Rin1-Abl protein binding, primary screen, biochemical, TR-FRET; AID 588664, 2011; inhibition, % at 7.35 µM; Tyrosine-protein kinase ABL1 (Homo sapiens) + Ras and Rab interactor 1 (Homo sapiens), …; hit rate 0.4% among 360,000; in the data active = inhibition above about 5%, passing the limit was not always enough
Rin1-Abl confirm: Rin1-Abl binding inhibitor retest, confirmation, biochemical, TR-FRET; shares compounds with Rin1-Abl PPI inh; purified proteins; AID 602124, 2011; inhibition, % at 7.35 µM; hit rate 49% among 1,300; in the data active = inhibition above about 6.5%
GFP quencher: GFP fluorescence inhibitors and quenchers, artefact control for Rin1-Abl interaction inhibitor project, biochemical | shares compounds with Rin1-Abl PPI inh | inhibitors/quenchers counterscreen | inhibition, % at 6.75 µM | hit rate 8.5% among 1,300 | AID 602125, 2011; in the data active = inhibition above about 6.5%;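 also: ABL1-eGFP fusion protein alone without its partner RIN1-SBP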
GFP quench dose: GFP fluorescence inhibitors and quenchers, dose response, artefact control for Rin1-Abl interaction inhibitor project, biochemical; shares compounds with Rin1-Abl PPI inh; GFP fluorescence interference/quenching counterscreen; IC50, µM; 230 tested, under 10 active; AID 602182, 2012; call rule not given here;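 also: ABL1-eGFP fusion protein alone without its RIN1 binding partner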
Neddyl conf: blockade of NEDD8 conjugation to cullin – biochemical, TR-FRET, single concentration, confirmation | shares compounds with Neddylation inh | TR-FRET cullin neddylation biochemical assay | calls only at 25 µM | hit rate 13% among 1,800 | AID 652217, 2013; in the data active = inhibition above about 40%;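 also: neddylation substrate is the cullin 1 ring ligase complex with SKP2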
proKLK7 act conf: proKLK7 zymogen activators, confirmation, biochemical, fluorescence intensity, triplicate | hit rate 68% among 3,200 | shares compounds with KLK7 zymogen act | activation, % at 7 µM | purified proKLK7, EDANS-DABCYL substrate fluorescence; scaled: vehicle 0, mature enzyme 100 | AID 686949, 2013;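 active = activation, as change over the incubation, above the mean of all tested compounds plus 3 SD, cut at about 13% in these data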
EDANS interfere: EDANS-DABCYL substrate optical interference, artefact control for kallikrein-7 zymogen activator project, biochemical, fluorescence intensity, high throughput | shares compounds with KLK7 zymogen act | no enzyme, 4 h; solvent 0%, active enzyme control 100% | activation, % at 7 µM | hit rate 80% among 3,200;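 active = activation above the all-compound mean plus 3 SD, ignoring values outside control-based bounds, cut at about 4.8% in these data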;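 also: value is the 4 h activation minus the activation read at time zero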
UHRF1 ctr MBD2: UHRF1 methylated DNA binding inhibitors, counter-screen for MBD2 inhibitor project, biochemical, TR-FRET, human UHRF1. shares compounds with MBD2 inh. UHRF1 binding to methylated oligonucleotide. inhibition, % at 4.4 µM. hit rate 25% among 1,000;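 also: UHRF1 SRA domain binding a labeled hemimethylated CpG hairpin DNA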
MBD2 DBD conf: inhibitors of MBD2 binding to methylated DNA, confirmation, biochemical, TR-FRET, DNA-binding domain, human; shares compounds with MBD2 inh; hit rate 26% among 1,000; TR-FRET MBD2-DBD binding to methylated oligonucleotide; inhibition, % at 4.4 µM; in the data active = inhibition above about 14%
IN multimer up: HIV-1 IN multimer formation enhancers, counter-screen for LEDGF/p75 integration inhibitor project, biochemical, TR-FRET | shares compounds with LEDGF integ inh | TR-FRET HIV-1 integrase multimerization | activation, % at 7.7 µM | hit rate 17% among 2,000 | AID 1053131, 2014; in the data active = activation above about 8.9%
TR-FRET interf: TR-FRET optical interference artefacts, confirmation, artefact control for LEDGF/p75-dependent integration inhibitor project, biochemical, HIV-1 IN multimerization. shares compounds with LEDGF integ inh. TR-FRET optical interference counterscreen. inhibition, % at 7.7 µM. 2,000 tested, under 10 active. AID 1053135, 2014;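 active = inhibition above the mean over all tested compounds plus 3 SD, which no compound reached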
LEDGF integ conf: inhibitors of HIV-1 IN-LEDGF/p75 DNA integration, confirmation, biochemical, TR-FRET | shares compounds with LEDGF integ inh | hit rate 36% among 2,000 | TR-FRET LEDGF/p75-dependent HIV-1 integration | AID 1053136, 2014 | inhibition, % at 3.7 µM; in the data active = inhibition above about 14%
Of the large screens only hits and unclear results are named; the others gave an inactive call (follow-up assays come after a bar, where shown). Only some compounds are listed: those with a hit (about 3.1% of all), similar ones and a draw of the others. Rule as the data show it, unless noted: active = inhibition above about 21%; inactive = the rest.

COC(=O)C1=C(c2ccc(OC(F)(F)F)cc2)C[C@@H]2CC[C@H]1N2C(=O)NC1CCCCC1	none
C[n+]1ccc(-c2ccccc2)c2ccccc21	Neddylation inh active | Neddyl conf active
O=C(O)CCCCC1SCC2NC(=O)NC21 (stereo unspecified)	LEDGF integ inh 70.0, Rin1-Abl PPI inh 85.9 | Rin1-Abl confirm 91.6 | GFP quencher inactive | GFP quench dose inactive | IN multimer up inactive | TR-FRET interf inactive | LEDGF integ conf 63.3
CCn1c(O)c(/C=N/NC(=O)c2ccccc2)c(=O)[nH]c1=S	Neddylation inh active | Neddyl conf inactive
N#Cc1ccc(NC(=S)N2Cc3ccc(Br)cc3-n3nncc3C2)cc1	none (no result: Neddylation inh, Rin1-Abl PPI inh)
Fc1ccc(CNCCc2ccccc2F)cc1	none
CN(C)C(=O)Oc1ccc(Cl)c2cccnc12	Neddylation inh active | Neddyl conf inactive
O=C(CNC(=O)OCc1ccccc1)NC(Cc1ccccc1)P(=O)(Oc1ccccc1)Oc1ccccc1 (stereo unspecified)	none (no result: Neddylation inh, Rin1-Abl PPI inh)
NC(Cc1ccccc1)[P+](=O)O (stereo unspecified)	none (no result: Neddylation inh, Rin1-Abl PPI inh)
CCOCCCn1c(N)c(C(=O)Nc2sc3c(c2C(=O)OC)CCCC3)c2nc3ccccc3nc21	KLK7 zymogen act 28.0, LEDGF integ inh 31.5, MBD2 inh 13.9, Rin1-Abl PPI inh 22.1 (not shown: Neddylation inh) | Rin1-Abl confirm inactive | GFP quencher inactive | proKLK7 act conf inactive | EDANS interfere inactive | UHRF1 ctr MBD2 inactive | MBD2 DBD conf inactive | IN multimer up inactive | TR-FRET interf inactive | LEDGF integ conf inactive
CCCCCCC(=O)N/N=C/c1c(O)n(C(C)CC)c(=S)[nH]c1=O (stereo unspecified)	none
O=C1CN=C(c2ccc[nH]2)c2cc(Cl)ccc2N1	Neddylation inh active | Neddyl conf active
Cc1ccccc1CCC[C@H](CC1CCCCC1)CN(C)C(=O)Oc1ccccc1	none (no result: Neddylation inh, Rin1-Abl PPI inh)
CCCCCc1cc(O)c2c3c(c(=O)oc2c1)CN(C)CC3	Rin1-Abl PPI inh 8.0 | Rin1-Abl confirm inactive | GFP quencher inactive
COc1ccc(CCN)cc1O	none
COc1cc2c(ccc3cc(OC)c(OC)c(O)c32)cc1O	UHRF1 binding 52.5, LEDGF integ inh 36.4, MBD2 inh 26.9, Rin1-Abl PPI inh 20.5 | Rin1-Abl confirm 17.0 | GFP quencher inactive | GFP quench dose inactive
COC(=O)C1(N(C)c2ccccc2)CCN(Cc2ccccc2)CC1	none (no result: Neddylation inh, Rin1-Abl PPI inh)
N#CC1c2ccccc2-n2nncc2CN1C(=O)c1cccnc1 (stereo unspecified)	none (no result: Neddylation inh, Rin1-Abl PPI inh)
CCCCCCC(=O)N/N=C/c1c(O)n(C2CC2)c(=S)[nH]c1=O	Neddylation inh active | Neddyl conf inactive
Fc1ccccc1CCNCc1ccccc1	Rin1-Abl PPI inh 8.8 | Rin1-Abl confirm inactive | GFP quencher inactive
COc1cc(C(O)CN)ccc1O (stereo unspecified)	none
CN(C)c1ccc(/C=C/c2cc[n+](C)c3ccccc23)cc1	none
CN(C)C(=O)Oc1c(Cl)cc(Cl)c2ccccc12	none
NCCc1cc(O)c(O)cc1O	UHRF1 binding 57.9, LEDGF integ inh 55.9, MBD2 inh 25.4, Rin1-Abl PPI inh 38.8 | Rin1-Abl confirm 40.5 | GFP quencher 8.7 | IN multimer up 64.2 | TR-FRET interf inactive | LEDGF integ conf 75.0
Cc1cc(N(CCCl)CCCl)ccc1C=NNC(=O)c1cccnc1	Neddylation inh active | Neddyl conf inactive
O=C(O)c1cc2ccccc2n1C1CCN(Cc2ccccc2)CC1	none (no result: Neddylation inh, Rin1-Abl PPI inh)
O=C1CN=C(c2ccc(Br)cc2)c2oc3ccccc3c2N1	Neddylation inh active | Neddyl conf inactive
N=c1c2c(-c3ccccc3)c(-c3ccccc3)n(Cc3ccccc3)c2ncn1C1CCC(O)CC1 (stereo unspecified)	none (no result: Neddylation inh, Rin1-Abl PPI inh)
